A selection: hits, their analogues and other compounds. The true share with any hit is near 7.3%.
Rab9 promoter act = activates the Rab9 promoter | Huh7 Rab9 promoter-luciferase reporter, luminescence, 24 h | Potency, µM (series often up to 9.22 µM), without a hit: top-dose activation, negative = inhibition, usual class: activators | hit rate 2.8% among 320,000 | AID 485297; also: % of control where 0% means no effect; nearly all actives have a fitted effect of over 60% in size
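Huh7 cells stably carrying Rab9 promoter–luciferase reporter, plated 1500 cells/well, compound added after 2 h and incubated 24 h at 37 °C; luciferase luminescence then read after 10 min with detection reagent.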
FLuc modulator = counter-screen for miR-21 project: firefly luciferase inhibitors or activators; purified FLuc, Km substrates, luminescence inhibition; AID 588342; hit rate 6.9% among 360,000; Potency, µM (series often up to 57.5 µM), inactives show at the top dose activity change, negative = inhibition, usual class: inhibitors;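 also: plate controls were vehicle for no effect and reference inhibitor for full effect; nearly all actives have a fitted effect of over 55% in size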
Target sequence (P08659 whole entry, looked up): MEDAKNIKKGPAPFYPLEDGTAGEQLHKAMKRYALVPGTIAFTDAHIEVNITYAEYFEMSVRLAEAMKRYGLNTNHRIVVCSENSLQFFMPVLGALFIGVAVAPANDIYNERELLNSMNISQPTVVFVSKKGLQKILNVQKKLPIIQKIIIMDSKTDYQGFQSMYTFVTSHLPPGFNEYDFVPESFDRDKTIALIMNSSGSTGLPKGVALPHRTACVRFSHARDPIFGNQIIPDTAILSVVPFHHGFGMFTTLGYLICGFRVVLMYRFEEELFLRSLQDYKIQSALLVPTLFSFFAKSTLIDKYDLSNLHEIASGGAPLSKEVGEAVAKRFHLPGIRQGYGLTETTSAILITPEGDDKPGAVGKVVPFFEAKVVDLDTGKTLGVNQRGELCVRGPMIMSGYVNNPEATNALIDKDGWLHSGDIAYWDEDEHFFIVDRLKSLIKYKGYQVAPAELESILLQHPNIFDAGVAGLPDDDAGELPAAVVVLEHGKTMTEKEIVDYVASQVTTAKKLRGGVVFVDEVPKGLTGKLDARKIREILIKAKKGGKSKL
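Purified P. pyralis luciferase, 10 nM final, with Km-level 10 uM D-luciferin and 10 uM ATP in 50 mM Tris acetate pH 7.5, 10 mM Mg acetate, 0.01% Tween-20, 0.05% BSA; 6-point qHTS titration about 60 µM downward; luminescence read.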
SMN2 splice up = enhancers of SMN2 splice variant expression; AID 1458; Potency, µM (series often up to 46.1 µM), for inactives: at the highest dose activity change, positive = activation, usual class: activators; hit rate 2.8% among 210,000; HEK293 SMN2-luciferase splicing reporter, luminescence, 30-36 h; also: % of control where 0% means no effect; nearly all actives have a fitted effect of over 55% in size
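HEK293 cells carry an SMN2 […]–luciferase reporter in which exon 7 inclusion puts luciferase in frame. Cells were plated 10-12 h before compound addition, then incubated 30-36 h at 37C. ONE-Glo luminescence was read; sodium butyrate at 4.5 mM final served as control.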
NPC1 prom act = NPC1 promoter activation | Potency, µM (series often up to 9.22 µM), for inactives: top-dose activation, actives largely listed as activators | AID 485313 | Huh7 NPC1 promoter luciferase reporter, 24 h | hit rate 2.4% among 320,000; also: % of control where 0% means no effect; nearly all actives have a fitted effect of over 60% in size
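Readout is luciferase luminescence, reflecting NPC1 promoter activation in stably transfected Huh7 cells after 24 h compound exposure at 37 °C in reduced-serum medium with 10% FBS.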
p53 reactivation = mutant p53 re-activation in reporter cells | AID 504706 | H1299 p53-A138V BP100-luciferase reporter, luminescence, 24 h | hit rate 0.063% among 320,000 | Potency, µM (series often up to 92.2 µM), for inactives: at the top dose activity change, positive = activation, actives largely listed as activators; also: % of control where 0% means no effect; nearly all actives have a fitted effect of over 45% in size
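H1299 (p53-null), stable ts p53-A138V + BP100-Luc; 1000 cells/well, Opti-MEM/10% FBS; cpd 4 pt, 1:5; 24 h, 37 deg C, 5% CO2; detection reagent 10 min RT; luminescence.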
ELG1 genotox = inducers of genotoxicity in HEK293T ELG1-luciferase cells. HEK293T ELG1-luciferase reporter, luminescence, 16 h. Potency, µM (doses to about 46 µM), for inactives: at the highest dose activity change, positive = activation, actives largely listed as activators. hit rate 1.3% among 330,000. AID 504466; also: % of control where 0% means no effect; nearly all actives have a fitted effect of over 60% in size
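After overnight (16 hr) compound treatment at 37 °C, ELG1-luciferase HEK293T cells were lysed with ONE-Glo; luminescence quantified 30 min later at room temperature.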
Starred values were filed as active, the others as inactive; [ ] = another dose, or the depositor's remark. Calls follow the shape of the dose curve; as a rule, active = well fitted curve in the direction sought with a large enough effect; inconclusive = small, poorly fitted or top-dose-only effect, or another doubt; inactive = no such curve, though single readings can be large; an effect the other way counts as inactive or inconclusive. Potency is read from the fitted curve at half-maximal effect.

Results for Cc1nn(Cc2ccc(Cl)cc2)c(C)c1NC(=O)c1noc2c1CCCCC2 ?
Rab9 promoter act: -5.8%; FLuc modulator: 2.6%; SMN2 splice up: -26.3%; NPC1 prom act: -3.4%; p53 reactivation: -2.9%; ELG1 genotox: -8.1%

How did CCOc1ccc(C2N3CC4(C(C)C)CN2CC(C(C)C)(C3)C4=O)cc1OC (stereo not drawn) do in these assays?
FLuc modulator: -1.6%; SMN2 splice up: -3.3%

Results for COc1cc(/C=N/Nc2ccc(F)cc2F)cc(OC)c1OC ?
Rab9 promoter act: 2.3%; FLuc modulator: inconclusive; NPC1 prom act: 0.5%; p53 reactivation: 5.1%; ELG1 genotox: 13.6%

What do the screens show for `CCOC(=O)N1CCc2c(sc(NCc3sccc3C)c2C(=O)Nc2ccc(OC)cc2OC)C1`?
FLuc modulator: 10.7µM*

Results for COC(=O)Cc1c(C)c2ccc3c(c2oc1=O)CN(Cc1ccccc1OC)CO3 ?
FLuc modulator: -0.5%; SMN2 splice up: 8.5%

Results for O=C(N/N=C/c1ccc(O)cc1)c1cc(C2CC2)[nH]n1 ?
Rab9 promoter act: 2.5%; FLuc modulator: -18.3%; NPC1 prom act: 0.1%; p53 reactivation: 18.7%; ELG1 genotox: 4.0%

Results for COC(=O)c1cc2c(cc1NC(=O)c1cnn(-c3ccccc3)c1-n1cccc1)OCO2 ?
FLuc modulator: -2.1%; SMN2 splice up: -2.1%

How did O=Nc1ccc(NOC(=O)c2ccc(Br)cc2)cc1 do in these assays?
Rab9 promoter act: -4.8%; FLuc modulator: 0.0757µM*; SMN2 splice up: 3.3%; NPC1 prom act: 2.6%; p53 reactivation: 3.0%; ELG1 genotox: -2.4%

What do the screens show for `CN1C(=O)c2cccc3c(S(=O)(=O)Nc4ccccc4F)ccc1c23`?
Rab9 promoter act: -0.3%; FLuc modulator: 0.3%; NPC1 prom act: -7.8%; p53 reactivation: -5.0%; ELG1 genotox: 5.8µM*

How did Cc1ccc(Cc2nc3ccccc3nc2SCC(=O)N2CCCc3ccccc32)cc1 do in these assays?
FLuc modulator: -5.6%

Results for Cc1ccc(CNc2ncccc2-c2nc3cc(Cl)ccc3o2)cc1 ?
Rab9 promoter act: -8.6%; FLuc modulator: 5.3%; SMN2 splice up: -38.2%; NPC1 prom act: -1.3%; p53 reactivation: 22.0%

What do the screens show for `COc1ccc(NC(=O)C2=C(C)Nc3ncnn3C2c2ccc(O)cc2)cc1` (stereo not drawn)?
FLuc modulator: 3.8%

What do the screens show for `CCOC(=O)c1c(-c2ccccc2)nc2ccc(C)cn12`?
Rab9 promoter act: 2.24µM*; FLuc modulator: 9.53µM*; SMN2 splice up: 5.1%; NPC1 prom act: 3.55µM*; p53 reactivation: 11.3%; ELG1 genotox: inconclusive

Results for CC1=NN(c2ccccc2)C(=O)C1N=Nc1ccc(C)cc1 (stereo not drawn) ?
Rab9 promoter act: -2.5%; FLuc modulator: -17.0%; SMN2 splice up: 21.4%; NPC1 prom act: 1.2%; p53 reactivation: 3.8%; ELG1 genotox: 0.6%

Results for CCSc1nsc(NC(=O)Nc2ccccc2F)n1 ?
Rab9 promoter act: 1.58µM*; FLuc modulator: 10.7µM*; NPC1 prom act: 2.82µM*; ELG1 genotox: -5.2%

Results for O=C(NN=C1CCN(Cc2ccccc2)CC1)c1ccccc1O ?
Rab9 promoter act: 2.6%; FLuc modulator: 23.9µM*; NPC1 prom act: -1.8%; p53 reactivation: 7.5%; ELG1 genotox: 4.3%

Results for COc1ccc(C2c3c(oc4ccc(Cl)cc4c3=O)C(=O)N2CCCN(C)C)cc1OC (stereo not drawn) ?
FLuc modulator: -2.3%

Results for CCOC(=O)N1CCC(=NNC(=O)c2cc3ccccc3cc2O)CC1 ?
Rab9 promoter act: -1.6%; FLuc modulator: inconclusive; SMN2 splice up: 6.4%; NPC1 prom act: -0.9%; p53 reactivation: 5.0%; ELG1 genotox: -1.6%

Results for c1ccc(OCc2nc(-c3ccccc3)no2)cc1 ?
Rab9 promoter act: inconclusive; FLuc modulator: 26.9µM*; SMN2 splice up: inconclusive; NPC1 prom act: inconclusive; p53 reactivation: inconclusive; ELG1 genotox: 14.6µM*

What do the screens show for `Cc1cccc(C(=O)Nc2ccc3c(c2)ncn3C)c1`?
Rab9 promoter act: 1.26µM*; FLuc modulator: 9.53µM*; NPC1 prom act: 1.58µM*; p53 reactivation: 17.1%; ELG1 genotox: inconclusive

How did Cc1cccc(Nc2nc(-c3ccc(O)cc3O)cs2)n1 do in these assays?
Rab9 promoter act: 3.98µM*; FLuc modulator: 13.5µM*; NPC1 prom act: 3.16µM*; p53 reactivation: -24.4%; ELG1 genotox: inconclusive

Results for CSc1nnc(NC(=O)C23CC4CC(CC(C4)C2)C3)s1 ?
Rab9 promoter act: inconclusive; FLuc modulator: 23.9µM*; NPC1 prom act: inconclusive; p53 reactivation: inconclusive; ELG1 genotox: 3.3%[9.26 µM]

How did S=C(Nc1ccc(Br)cc1)N1CCN(C2CCCCC2)CC1 do in these assays?
Rab9 promoter act: -8.9%; FLuc modulator: 7.4%; SMN2 splice up: -15.1%; NPC1 prom act: -0.2%; p53 reactivation: -0.5%; ELG1 genotox: -1.4%

Results for COc1cccc(-c2nc(=S)c3c(o2)CCCC3)c1 ?
Rab9 promoter act: inconclusive; FLuc modulator: 3.01µM*; SMN2 splice up: inconclusive; NPC1 prom act: 2.6%; p53 reactivation: 22.2%; ELG1 genotox: inconclusive

How did COC(=O)c1sccc1NC(=O)c1c(Cl)cccc1Cl do in these assays?
Rab9 promoter act: -3.0%; FLuc modulator: 2.2%; NPC1 prom act: -3.1%; p53 reactivation: -4.0%; ELG1 genotox: 1.8%

How did Cn1cc(S(=O)(=O)c2ccccc2)c(=O)c2cc(F)c(N3CCCCCC3)cc21 do in these assays?
FLuc modulator: -0.1%

What do the screens show for `C/C(=N\OC(=O)c1ccc(Cl)cc1)c1sc(-c2ccccc2)nc1C`?
Rab9 promoter act: 3.98µM*; FLuc modulator: 3.9%; SMN2 splice up: inconclusive; NPC1 prom act: 3.98µM*; p53 reactivation: inconclusive; ELG1 genotox: inconclusive

What do the screens show for `CC1(OC(=O)c2cnc3ccccc3n2)C(=O)C=C2C=C3CCCN3C=C2C1=O` (stereo not drawn)?
SMN2 splice up: -1.4%[9.22 µM]

How did S=C(Nc1ccc(Cl)cc1)N1CCCCC1 do in these assays?
Rab9 promoter act: 1.4%; FLuc modulator: 12µM*; SMN2 splice up: 11.8%; NPC1 prom act: 6.7%; p53 reactivation: 29.2%; ELG1 genotox: 1.5%

What do the screens show for `Cc1cc(NCc2ccccn2)n2ncc(-c3ccccc3)c2n1`?
Rab9 promoter act: inconclusive; FLuc modulator: 4.26µM*; NPC1 prom act: 0.501µM*; p53 reactivation: inconclusive; ELG1 genotox: inconclusive

Screening data as filed in PubChem.
